“And” between values parts separate entries of the source, which are not always exact repeats. Equal values may be shown once. Screen size: about 5,500 compounds; about 2,000 (36%) were called active. Roughly 18% stayed inconclusive and do not appear here. No stated cut-off is given here; in the data, active means normalized growth mostly below about 0.91 (no sharp cut-off); inconclusive means no clear call, values can overlap the other calls; inactive means mostly above about 0.92. Some of the results follow.
Test: chemical genetic growth profiling, strain panel (AID 1159580);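 further: tested at 20 µM; growth read once vehicle control cultures reached saturation at 30 °C; 1 = growth at the plate median or of vehicle wells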
Conditions: S. cerevisiae deletion strains, growth OD

Measured: normalized growth

C=CC1=C(C)/C(=C/c2[nH]c(Cc3[nH]c(/C=C4\NC(=O)C(C)=C4C=C)c(C)c3CCC(=O)O)c(CCC(=O)O)c2C)NC1=O
inactive: locus YAL013W, strain DEP1, stronger effect = lower value 1.02 | locus YAL021C, strain ccr4, stronger effect = lower value 0.949 | locus YAL026C, strain drs2, stronger effect = lower value 0.982 | locus YAL030W, strain snc1, stronger effect = lower value 0.996 | locus YBL061C, strain skt5, stronger effect = lower value 0.993 | locus YBR009C, strain hhf1, stronger effect = lower value 1.03 | locus YBR021W, strain FUR4, stronger effect = lower value 1.02 | locus YBR023C, strain chs3, stronger effect = lower value 0.993 | locus YBR171W, strain sec66, stronger effect = lower value 0.982 | locus YBR229C, strain ROT2, stronger effect = lower value 1.01 | locus YBR231C, strain swc5, stronger effect = lower value 1 | locus YBR279W, strain paf1, stronger effect = lower value 0.995 | locus YCL011C, strain gbp2, stronger effect = lower value 0.984 | locus YCL016C, strain dcc1, stronger effect = lower value 0.994 | locus YCL029C, strain bik1, stronger effect = lower value 1.02 | locus YCL061C, strain MRC1, stronger effect = lower value 0.978 | locus YCL069W, strain vba3, stronger effect = lower value 0.986 | locus YCR088W, strain abp1, stronger effect = lower value 0.98 | locus YDL005C, strain med2, stronger effect = lower value 0.981 | locus YDL035C, strain GPR1, stronger effect = lower value 1.02 | locus YDL040C, strain nat1, stronger effect = lower value 0.979 | locus YDL074C, strain BRE1, stronger effect = lower value 1.03 | locus YDL101C, strain DUN1, stronger effect = lower value 1.01 | locus YDL134C, strain PPH21, stronger effect = lower value 1.02 | locus YDL185W, strain tfp1, stronger effect = lower value 1.01 | locus YDL192W, strain arf1, stronger effect = lower value 1.02 | locus YDR001C, strain nth1, stronger effect = lower value 0.979 | locus YDR069C, strain doa4, stronger effect = lower value 0.998 | locus YDR101C, strain arx1, stronger effect = lower value 1.03 | locus YDR137W, strain rgp1, stronger effect = lower value 0.931 | locus YDR159W, strain sac3, stronger effect = lower value 1.02 | locus YDR162C, strain NBP2, stronger effect = lower value 1.04 | locus YDR195W, strain ref2 0.992 | locus YDR297W, strain sur2, stronger effect = lower value 0.978 | locus YDR318W, strain mcm21, stronger effect = lower value 1.02 | locus YDR334W, strain swr1, stronger effect = lower value 0.955 | locus YDR335W, strain msn5, stronger effect = lower value 0.974 | locus YDR388W, stronger effect = lower value 1.02 | locus YDR392W, strain spt3, stronger effect = lower value 0.916 | locus YDR502C, strain sam2, stronger effect = lower value 1 | locus YEL003W, strain gim4, stronger effect = lower value 0.981 | locus YEL037C, strain rad23, stronger effect = lower value 0.984 | locus YEL061C, strain CIN8 (second series), stronger effect = lower value 0.989 | locus YEL061C, strain CIN8, stronger effect = lower value 1 | locus YER015W, strain faa2, stronger effect = lower value 0.99 | locus YER016W, strain bim1, stronger effect = lower value 0.992 | locus YER110C, stronger effect = lower value 1.01 | locus YER111C, strain swi4, stronger effect = lower value 1 | locus YER155C, strain BEM2 (second series), stronger effect = lower value 1.02 | locus YER155C, strain BEM2, stronger effect = lower value 1.01 | locus YER167W, strain BCK2, stronger effect = lower value 1.01 | locus YFR010W, strain ubp6, stronger effect = lower value 0.985 | locus YGL078C, strain dbp3, stronger effect = lower value 1.04 | locus YGL086W, strain mad1, stronger effect = lower value 1.03 | locus YGL167C, strain pmr1, stronger effect = lower value 0.995 | locus YGL173C, strain kem1, stronger effect = lower value 0.975 | locus YGL227W, strain vid30, stronger effect = lower value 0.994 | locus YGL240W, strain doc1, stronger effect = lower value 1.02 | locus YGL248W, strain PDE1, stronger effect = lower value 1.02 | locus YGL253W, strain hxk2, stronger effect = lower value 1.01 | locus YGR078C, strain PAC10, stronger effect = lower value 1 | locus YGR135W, strain pre9, stronger effect = lower value 0.993 | locus YGR252W, strain gcn5, stronger effect = lower value 0.99 | locus YHR013C, strain ard1, stronger effect = lower value 0.97 | locus YHR027C, strain rpn1, stronger effect = lower value 0.987 | locus YHR030C, strain SLT2, stronger effect = lower value 1.01 and 1.03 | locus YHR079C, strain IRE1 (second series), stronger effect = lower value 1.01 | locus YHR079C, strain IRE1, stronger effect = lower value 1.04 | locus YHR094C, strain hxt1, stronger effect = lower value 1.01 | locus YHR129C, strain ARP1, stronger effect = lower value 1 | locus YHR142W, strain chs7, stronger effect = lower value 0.932 | locus YHR200W, strain rpn10, stronger effect = lower value 1.02 | locus YIL066C, strain RNR3, stronger effect = lower value 1.02 | locus YIL073C, strain SPO22, stronger effect = lower value 1.15 | locus YIL125W, strain kgd1, stronger effect = lower value 1.05 | locus YIR030C, strain dcg1, stronger effect = lower value 1.02 | locus YJL092W, strain hpr5, stronger effect = lower value 0.961 | locus YJL095W, strain BCK1 (second series), stronger effect = lower value 0.994 | locus YJL095W, strain BCK1, stronger effect = lower value 1.02 and 0.973 | locus YJL115W, strain asf1, stronger effect = lower value 0.978 | locus YJL129C, strain trk1, stronger effect = lower value 0.97 | locus YJL134W, strain LCB3, stronger effect = lower value 1.01 | locus YJL154C, strain vps35, stronger effect = lower value 0.982 | locus YJL164C, strain tpk1, stronger effect = lower value 0.973 | locus YJL166W, strain qcr8, stronger effect = lower value 0.997 | locus YJL168C, strain set2, stronger effect = lower value 1.01 | locus YJL187C, strain SWE1 (second series), stronger effect = lower value 0.998 | locus YJL187C, strain SWE1, stronger effect = lower value 0.983 | locus YJR043C, strain POL32, stronger effect = lower value 1.02 | locus YJR066W, strain TOR1, stronger effect = lower value 1 | locus YJR075W, strain HOC1, stronger effect = lower value 1.01 | locus YKL068W, stronger effect = lower value 1.03 | locus YKL085W, strain MDH1 (second series), stronger effect = lower value 1.04 | locus YKL085W, strain MDH1, stronger effect = lower value 1.04 | locus YKL160W, strain elf1, stronger effect = lower value 0.972 | locus YKR001C, strain vps1, stronger effect = lower value 1.05 | locus YKR026C, strain gcn3, stronger effect = lower value 0.986 | locus YKR091W, strain srl3, stronger effect = lower value 0.982 | locus YLL001W, strain dnm1, stronger effect = lower value 0.988 | locus YLL026W, stronger effect = lower value 0.99 | locus YLL041C, strain sdh2, stronger effect = lower value 0.979 | locus YLR027C, strain aat2, stronger effect = lower value 0.979 | locus YLR039C, strain RIC1, stronger effect = lower value 1 | locus YLR058C, strain SHM2, stronger effect = lower value 1 | locus YLR102C, strain apc9, stronger effect = lower value 1.02 | locus YLR113W, strain HOG1, stronger effect = lower value 0.964 | locus YLR221C, strain rsa3, stronger effect = lower value 0.966 | locus YLR258W, strain gsy2, stronger effect = lower value 1 | locus YLR262C, strain YPT6 (second series), stronger effect = lower value 0.963 | locus YLR262C, strain YPT6, stronger effect = lower value 1.08 | locus YLR268W, strain sec22, stronger effect = lower value 1.03 | locus YLR320W, strain mms22, stronger effect = lower value 1.02 | locus YLR330W, strain CHS5, stronger effect = lower value 1.01 | locus YLR342W, strain FKS1 (second series), stronger effect = lower value 1.01 | locus YLR342W, strain FKS1, stronger effect = lower value 0.992 | locus YLR357W, strain rsc2, stronger effect = lower value 1.01 | locus YLR370C, strain arc18, stronger effect = lower value 0.976 | locus YLR371W, strain rom2, stronger effect = lower value 1.03 | locus YLR384C, strain iki3, stronger effect = lower value 0.987 | locus YLR418C, strain cdc73, stronger effect = lower value 1.03 | locus YML016C, strain PPZ1, stronger effect = lower value 1 | locus YML032C, strain rad52, stronger effect = lower value 1.03 | locus YML120C, strain ndi1, stronger effect = lower value 0.961 | locus YML124C, strain tub3, stronger effect = lower value 1.02 | locus YMR058W, strain fet3, stronger effect = lower value 0.971 | locus YMR078C, strain ctf18, stronger effect = lower value 1.04 | locus YMR125W, strain sto1, stronger effect = lower value 1.02 | locus YMR129W, stronger effect = lower value 0.988 | locus YMR205C, strain PFK2, stronger effect = lower value 1.02 | locus YMR223W, strain ubp8, stronger effect = lower value 1 | locus YMR231W, strain pep5, stronger effect = lower value 0.99 | locus YMR263W, strain SAP30, stronger effect = lower value 1 | locus YMR307W, strain GAS1, stronger effect = lower value 0.968 | locus YNL067W, strain RPL9B, stronger effect = lower value 0.999 | locus YNL071W, strain lat1, stronger effect = lower value 0.988 | locus YNL183C, strain NPR1, stronger effect = lower value 0.919 | locus YNL209W, strain ssb2, stronger effect = lower value 0.987 | locus YNL233W, strain BNI4, stronger effect = lower value 1.01 | locus YNL248C, strain rpa49, stronger effect = lower value 0.938 | locus YNL250W, strain rad50, stronger effect = lower value 1.01 | locus YNL271C, strain bni1, stronger effect = lower value 1.03 | locus YNL298W, strain CLA4, stronger effect = lower value 1.02 | locus YNL307C, strain MCK1, stronger effect = lower value 1.01 | locus YNL322C, strain KRE1 (second series), stronger effect = lower value 0.982 | locus YNL322C, strain KRE1, stronger effect = lower value 1.01 | locus YNR049C, strain mso1, stronger effect = lower value 0.981 | locus YNR052C, strain pop2, stronger effect = lower value 1.01 | locus YOL012C, strain htz1 0.856 | locus YOL147C, strain pex11, stronger effect = lower value 1.02 | locus YOR001W, strain rrp6, stronger effect = lower value 0.951 | locus YOR061W, strain CKA2, stronger effect = lower value 1.03 | locus YOR069W, strain VPS5, stronger effect = lower value 1.01 | locus YOR070C, strain gyp1, stronger effect = lower value 0.996 | locus YOR080W, strain dia2, stronger effect = lower value 0.986 | locus YOR083W, strain WHI5, stronger effect = lower value 0.94 | locus YOR106W, strain vam3, stronger effect = lower value 0.951 | locus YOR136W, strain idh2, stronger effect = lower value 1.02 | locus YOR144C, strain elg1, stronger effect = lower value 1.01 | locus YOR184W, strain ser1, stronger effect = lower value 1.07 | locus YOR231W, strain MKK1, stronger effect = lower value 1.03 | locus YOR265W, strain rbl2, stronger effect = lower value 0.985 | locus YOR270C, strain vph1, stronger effect = lower value 0.971 | locus YOR290C, strain snf2, stronger effect = lower value 1.01 | locus YOR316C, strain cot1, stronger effect = lower value 1.02 | locus YPL051W, strain arl3, stronger effect = lower value 0.969 | locus YPL055C, strain LGE1, stronger effect = lower value 0.995 | locus YPL078C, strain atp4, stronger effect = lower value 0.939 | locus YPL106C, strain sse1, stronger effect = lower value 0.949 | locus YPL240C, strain hsp82, stronger effect = lower value 0.982 | locus YPL241C, strain CIN2, stronger effect = lower value 1.01 | locus YPL256C, strain CLN2, stronger effect = lower value 1.06 | locus YPR119W, strain clb2, stronger effect = lower value 1.01 | locus YPR163C, strain tif3, stronger effect = lower value 1.02 | locus YPR167C, strain met16, stronger effect = lower value 1.02 | strain wtn01, stronger effect = lower value 1.04
active: locus YKL009W, strain mrt4, stronger effect = lower value 1.16 [resistant]

— PubChem BioAssay AID1159580 (chemical genetic matrix, 2015)
